Measured values taken from PubChem BioAssay (NCI).
About 79,000 compounds went through this panel and 15% of them were active in at least one assay; those are over-represented in the sample as a whole. Cut-off read from the data, not from the text of the source: active = growth inhibition above about 70%; inactive = the rest.

Legend:
[1] = NCI Yeast Anticancer Drug Screen. Data for the rad50 strain (AID 155);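 note: 0% = growth of vehicle-only cultures of the same strain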; conditions: S. cerevisiae rad50 strain growth inhibition; at 50.0 µM; active compounds read high
How it was run: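 Readout: growth inhibition relative to vehicle-treated cultures. Compound exposure was carried out in a genetically defined yeast strain deficient in DNA damage repair.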

[2] = NCI Yeast Anticancer Drug Screen. Data for the mec2-1 strain (AID 157); conditions: S. cerevisiae mec2-1 strain, at 50.0 µM, active compounds read high
How it was run: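 Readout is yeast growth inhibition, normalised to vehicle-treated controls, in the mec2-1 strain exposed to compound.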

[3] = NCI Yeast Anticancer Drug Screen. Data for the sgs1 mgt1 strain (AID 161);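 note: 0% = growth of cultures given vehicle only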; conditions: S. cerevisiae sgs1 mgt1 strain, at 50.0 µM, active compounds read high
How it was run: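 Percent growth inhibition was derived by comparing compound-exposed mutant yeast with vehicle-exposed cultures. The strain carries alterations in DNA damage repair.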

[4] = NCI Yeast Anticancer Drug Screen. Data for the cln2 rad14 strain (AID 165);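 note: 0% = growth equal to vehicle treated cultures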; conditions: S. cerevisiae cln2 rad14 strain, at 50.0 µM, active compounds read high
How it was run: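 Relative to vehicle controls, growth inhibition of compound-treated cln2 rad14 yeast was recorded.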

[5] = NCI Yeast Anticancer Drug Screen. Data for the bub3 strain (AID 167); conditions: S. cerevisiae bub3 mutant strain, at 50.0 µM, active compounds read high
How it was run: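 Readout: yeast growth inhibition, expressed relative to vehicle-only wells. The test organism is a mutant strain from a panel with lesions in DNA repair or checkpoint genes.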

[6] = NCI Yeast Anticancer Drug Screen. Data for the mlh1 rad18 strain (AID 175); conditions: S. cerevisiae mlh1 rad18 strain growth inhibition; at 50.0 µM; active compounds read high
How it was run: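 Test agents were incubated with a yeast strain of defined genotype (DNA damage repair defect). Inhibition of growth was derived by comparison with vehicle-exposed cultures.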

Measured: growth inhibition

CC1S/C(=N\N=C\c2ccc(Cl)cc2)N=C1c1c(O)c2ccccc2oc1=O (stereo unspecified)
inactive: [1] 13.2% | [2] 52% | [3] 57.4% | [4] -7.5% | [5] 7.65% | [6] 45.9%

CCCCCCCC(NC(C)=O)(C(=O)OCC)C(=O)OCC
inactive: [1] -9.25% | [2] -19.1% | [3] -4.55% | [4] -29.9% | [5] 6.75% | [6] -28.8%

CC1=NN(c2cccc([N+](=O)[O-])c2)C(=O)C1
inactive: [1] 13.9% | [2] -25% | [3] 10.7% | [4] -5.7% | [5] 16.8% | [6] 32.6%

c1ccc(C2=C(c3ccccc3)c3ccccc3C2)cc1
inactive: [1] 0.3% | [2] -7.3% | [3] 8.55% | [4] 0.35% | [5] -8.85% | [6] -9.35%

CC(=O)Nc1cccc(F)c1
inactive: [1] -35.1% | [2] 1.1% | [3] -25.4% | [4] -22.2% | [5] -13.8% | [6] -38.1%

CCN(CC)CCC1CCCCN1CC(=O)N1c2cc(Cl)ccc2NC(=O)CC1C (stereo unspecified)
inactive: [1] 24.9% | [2] 0.8% | [3] 15.1% | [4] -6.45% | [5] 1.3% | [6] 20.6%

CN=S(=O)(OC/C=C/COS(=O)(=NC)c1ccc(C)cc1)c1ccc(C)cc1 (stereo unspecified)
inactive: [1] -17.9% | [2] -21.9% | [3] -24.1% | [4] -8.55% | [5] -10.4% | [6] -26.3%

COC(=O)c1ccccc1C#CC#Cc1ccccc1C(=O)OC
inactive: [1] -5.25% | [2] -32.1% | [3] 4.6% | [4] 8.85% | [5] -2.4% | [6] -3.5%

CCOC(=O)C(CCN(C)C)C(=O)OCC
inactive: [1] 5.75% | [2] -10.2% | [3] 2.8% | [4] 1.1% | [5] -23.1% | [6] 14.2%

CC(=O)NNC(=S)N/C=C(\C#N)c1nc2ccccc2s1
inactive: [1] 22.2% | [2] 12.2% | [3] -17.2% | [4] 18.4% | [5] -10.7% | [6] 12.1%

COc1ccc(NC(=O)CC(=O)N2N=C(N(CCC#N)c3ccc(Cl)cc3)CC2c2ccccc2)cc1 (stereo unspecified)
inactive: [1] 16.5% | [2] -17% | [3] -1.55% | [4] 7.5% | [5] 2.05% | [6] -6.05%

COc1cc(OC)c(C(=O)/C=C/c2ccccc2)c(O)c1OC
inactive: [1] 24.8% | [2] -7.8% | [3] 20.9% | [4] -45.2% | [5] -15.1% | [6] 30.6%

N#C/C(=C\c1ccccc1Cl)C(=O)c1ccccc1
inactive: [1] 11.4% | [2] 11.8% | [3] -5.9% | [4] 9.9% | [5] 18.9% | [6] 32.4%

CC(C)CCCC(C)C1CCC2C3CCC4CC(=O)CCCC4(C)C3CCC12C (stereo unspecified)
inactive: [1] 19.8% | [2] 3.35% | [3] 20.7% | [4] 12.2% | [5] 2.1% | [6] 32.5%

NC(=O)C(CO)NC(=O)c1ccc[n+](Cc2ccccc2)c1 (stereo unspecified)
inactive: [1] 5.3% | [2] -1.6% | [3] -1.2% | [4] -4.5% | [5] 0.15% | [6] 27.9%

CC(=O)Nc1ccc(/C=N/Nc2nc3ccccc3s2)cc1
inactive: [1] -10.3% | [2] -11% | [3] -5% | [4] -50.4% | [5] 1.9% | [6] 31.1%

[Cl][Pt+2][Cl].[NH-]CC(O)c1ccc2oc3ccccc3c2c1.[NH-]CC(O)c1ccc2oc3ccccc3c2c1 (stereo unspecified)
inactive: [1] -23.3% | [2] -11.2% | [3] -30.6% | [4] -21.1% | [5] 7.35% | [6] 17.6%

N#C/C(=C1\SC(N=Nc2ccc(Cl)cc2)C(=O)N1c1ccccc1)c1nc2ccccc2[nH]1 (stereo unspecified)
inactive: [1] 6.6% | [2] 6.05% | [3] 6.75% | [4] -40.9% | [5] 3.05% | [6] -5.05%

O=C(O)CNCc1ccc2c(c1)OCCO2
inactive: [1] 6.7% | [2] 15.7% | [3] -10.4% | [4] -3.35% | [5] -3.5% | [6] -15.8%

COc1cc(C(c2cc3c(cc2O)OCO3)N2CCCC2)cc(OC)c1OC (stereo unspecified)
inactive: [1] -13.2% | [2] 17.9% | [3] -13.9% | [4] 13% | [5] -5.3% | [6] -7.85%

c1ccc(/N=C2\c3ccccc3CN2c2ccccn2)nc1
inactive: [1] -21.9% | [2] 3.75% | [3] -7.6% | [4] -3.75% | [5] 9% | [6] -1.35%

COc1ccc(C2SCC(=O)N2NC(=O)c2ccc(NC(C)=O)cc2)c(OC)c1 (stereo unspecified)
inactive: [1] -27.7% | [2] -7.5% | [3] -23.2% | [4] 12.1% | [5] -22% | [6] -11.7%

Cc1ccc(Nc2ccc(Nc3ccc(C)cc3)c3c2C(=O)c2ccccc2C3=O)cc1
inactive: [1] -1.05% | [2] -16.9% | [3] -4.15% | [4] 5% | [5] -8.2% | [6] -4.45%

Cc1ccc(OCC(O)CN2CCN(c3ccc(C)cc3)CC2)cc1 (stereo unspecified)
inactive: [1] 26.6% | [2] -10.4% | [3] 36% | [4] -35.7% | [5] 4.55% | [6] 0.05%

C=CCNC(=O)c1ccccc1OCC(=O)O
inactive: [1] -12.7% | [2] -37.3% | [3] -8.75% | [4] -8.1% | [5] -29.1% | [6] 1.4%

CN(C)c1ccc(N=C2C=CC(=C(C#N)C#N)c3ccccc32)cc1
inactive: [1] -24% | [2] -6.05% | [3] -14.2% | [4] -34% | [5] -20.9% | [6] -50%

Cc1c(C(=O)O)n2cnnc2c2ccccc12
inactive: [1] 22.8% | [2] 4% | [3] -38.1% | [4] 11.9% | [5] -15.8% | [6] 1.5%

CN(C)/N=C1/CCC(C(F)(F)F)(C(F)(F)F)O1
inactive: [1] 40.1% | [2] 31.6% | [3] 41.5% | [4] 28.9% | [5] 5.1% | [6] -18.4%

COC(=O)C1=COC(OC2OC(CO)C(O)C(O)C2O)C2C(C)CC(=O)C12 (stereo unspecified)
inactive: [1] -39.2% | [2] -39% | [3] -22.4% | [4] 20.6% | [5] -29.9% | [6] -20.4%

Nn1c(SSSSc2nnc(-c3ccccc3)n2N)nnc1-c1ccccc1
inactive: [1] -12.8% | [2] 3.85% | [3] -27.2% | [4] -19.7% | [5] 14.6% | [6] 4%

NCCCCC(N)C(=O)O (stereo unspecified)
inactive: [1] 7.4% | [2] 9.25% | [3] -33.9% | [4] 8.55% | [5] -2.1% | [6] 22%

O=C(O)c1n[nH]c2ccccc12
inactive: [1] 8.5% | [2] -14.1% | [3] 3.75% | [4] 5.6% | [5] -5.7% | [6] -9.85%

O=C(/C=C/c1cccs1)c1ccc([N+](=O)[O-])cc1
inactive: [1] -59% | [2] -58.7% | [3] -27.6% | [4] -6.3% | [5] -23.1% | [6] -21.6%

CC(OCc1ccccc1)C(NC(=O)C1CSSCC(NC(=O)C(Cc2ccccc2)NC(=O)OCc2ccccc2)C(=O)NC(Cc2ccccc2)C(=O)NC(Cc2cn(C=O)c3ccccc23)C(=O)NC(CCCCNC(=O)OCc2ccccc2)C(=O)NC(C(C)OCc2ccccc2)C(=O)N1)C(N)=O (stereo unspecified)
inactive: [1] -10.7% | [2] 0.7% | [3] -4.75% | [4] 21.1% | [5] 23.8% | [6] -3%

CC(C)(C)OC(=O)Cc1ccc2c(ccn2Cc2ccccc2)c1
inactive: [1] -26.2% | [2] -29.6% | [3] -10.9% | [4] -22.1% | [5] 4.65% | [6] -20%

CSC(=NCCCCN=C(NS(=O)(=O)c1ccc(Cl)cc1)SC)NS(=O)(=O)c1ccc(Cl)cc1
inactive: [1] -18.1% | [2] -27% | [3] -16.9% | [4] 13.9% | [5] -8.8% | [6] -11.2%
